# Reference: the supplement of paper PMC12282887
# ± gives the standard deviation of the averaged measurements.
# How the values were obtained:
# Assay in all cases: promoter activity interaction Z-score (Lux/OD deviation from empty-vector control); higher = stronger promoter induction by the compound
# [1] = system: E. coli BW25113 acrABp lux reporter
# Method in brief: (§1)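 Low-copy luxCDABE promoter reporters were carried by E. coli BW25113, either wild type or lacking one of three genes, grown in 40 µl LB Lennox in 384-well plates at 37°C. Each compound was run at four 1:2 dilutions in biological duplicates, with OD600 and luminescence read every 30 min for 12 h. Integration used 0–8 h for wild type and 1–9 h for deletion strains, and wells under 10% of the median growth value were removed. Luminescence normalised to growth was fitted against a control, and the Z-transformed residual is the score.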
# [2] = system: E. coli BW25113 micFp lux reporter
# Method in brief: as §1
# [3] = system: E. coli BW25113 ompFp lux reporter
# Method in brief: as §1
# [4] = system: E. coli BW25113 robp lux reporter
# Method in brief: as §1
# [5] = system: E. coli BW25113 soxSp lux reporter
# Method in brief: as §1
# [6] = system: E. coli BW25113 tolCp lux reporter
# Method in brief: as §1
# [7] = 4.8 µg/ml, genetic background: wild type
# [8] = 4.8 µg/ml, genetic background: ΔmarA
# [9] = 4.8 µg/ml, genetic background: Δrob
# [10] = 4.8 µg/ml, genetic background: ΔsoxS
# [11] = 9.5 µg/ml, genetic background: wild type
# [12] = 9.5 µg/ml, genetic background: ΔmarA
# [13] = 9.5 µg/ml, genetic background: Δrob
# [14] = 9.5 µg/ml, genetic background: ΔsoxS
# [15] = 19 µg/ml, genetic background: wild type
# [16] = 19 µg/ml, genetic background: ΔmarA
# [17] = 19 µg/ml, genetic background: Δrob
# [18] = 19 µg/ml, genetic background: ΔsoxS
# [19] = 38.1 µg/ml, genetic background: wild type
# [20] = 38.1 µg/ml, genetic background: ΔmarA
# [21] = 38.1 µg/ml, genetic background: Δrob
# [22] = 38.1 µg/ml, genetic background: ΔsoxS
compound,measurement,setting,value
NC(N)=S [Thiourea],promoter activity interaction Z-score,[1]; [7],-0.187 ± 0.18
same,promoter activity interaction Z-score,[1]; [8],-0.399 ± 0.26
same,promoter activity interaction Z-score,[1]; [9],-0.36 ± 0.23
same,promoter activity interaction Z-score,[1]; [10],-0.569 ± 0.35
same,promoter activity interaction Z-score,[1]; [11],-0.18 ± 0.14
same,promoter activity interaction Z-score,[1]; [12],0.241 ± 0.33
same,promoter activity interaction Z-score,[1]; [13],0.0155 ± 0.17
same,promoter activity interaction Z-score,[1]; [14],-0.239 ± 0.4
same,promoter activity interaction Z-score,[1]; [15],-0.0387 ± 0.081
same,promoter activity interaction Z-score,[1]; [16],-0.48 ± 0.68
same,promoter activity interaction Z-score,[1]; [17],-0.186 ± 0.13
same,promoter activity interaction Z-score,[1]; [18],-0.351 ± 0.079
same,promoter activity interaction Z-score,[1]; [19],-0.113 ± 0.22
same,promoter activity interaction Z-score,[1]; [20],-0.12 ± 0.22
same,promoter activity interaction Z-score,[1]; [21],0.24 ± 0.064
same,promoter activity interaction Z-score,[1]; [22],-0.0892 ± 0.19
same,promoter activity interaction Z-score,[2]; [7],-0.235 ± 0.23
same,promoter activity interaction Z-score,[2]; [8],-0.0756 ± 0.059
same,promoter activity interaction Z-score,[2]; [9],-0.0669 ± 0.076
same,promoter activity interaction Z-score,[2]; [10],-0.189 ± 0.15
same,promoter activity interaction Z-score,[2]; [11],0.261 ± 0.46
same,promoter activity interaction Z-score,[2]; [12],-0.0468 ± 0.13
same,promoter activity interaction Z-score,[2]; [13],-0.0323 ± 0.16
same,promoter activity interaction Z-score,[2]; [14],0.0238 ± 0.19
same,promoter activity interaction Z-score,[2]; [15],-0.293 ± 0.083
same,promoter activity interaction Z-score,[2]; [16],-0.144 ± 0.073
same,promoter activity interaction Z-score,[2]; [17],-0.0798 ± 0.19
same,promoter activity interaction Z-score,[2]; [18],-0.203 ± 0.18
same,promoter activity interaction Z-score,[2]; [19],-0.442 ± 0.33
same,promoter activity interaction Z-score,[2]; [20],-0.164 ± 0.059
same,promoter activity interaction Z-score,[2]; [21],-0.0862 ± 0.063
same,promoter activity interaction Z-score,[2]; [22],-0.341 ± 0.12
same,promoter activity interaction Z-score,[3]; [7],0.0411 ± 0.63
same,promoter activity interaction Z-score,[3]; [8],0.273 ± 0.023
same,promoter activity interaction Z-score,[3]; [9],0.0473 ± 0.84
same,promoter activity interaction Z-score,[3]; [10],-0.209 ± 0.4
same,promoter activity interaction Z-score,[3]; [11],0.331 ± 0.68
same,promoter activity interaction Z-score,[3]; [12],0.292 ± 0.32
same,promoter activity interaction Z-score,[3]; [13],0.271 ± 0.042
same,promoter activity interaction Z-score,[3]; [14],-0.0695 ± 0.25
same,promoter activity interaction Z-score,[3]; [15],0.307 ± 0.13
same,promoter activity interaction Z-score,[3]; [16],0.189 ± 0.15
same,promoter activity interaction Z-score,[3]; [17],-0.133 ± 0.22
same,promoter activity interaction Z-score,[3]; [18],-0.0487 ± 0.067
same,promoter activity interaction Z-score,[3]; [19],0.484 ± 0.11
same,promoter activity interaction Z-score,[3]; [20],0.567 ± 0.37
same,promoter activity interaction Z-score,[3]; [21],0.804 ± 0.41
same,promoter activity interaction Z-score,[3]; [22],0.352 ± 0.25
same,promoter activity interaction Z-score,[4]; [7],0.198 ± 0.54
same,promoter activity interaction Z-score,[4]; [8],-0.278 ± 0.4
same,promoter activity interaction Z-score,[4]; [9],-0.498 ± 0.88
same,promoter activity interaction Z-score,[4]; [10],-0.368 ± 0.72
same,promoter activity interaction Z-score,[4]; [11],0.517 ± 0.91
same,promoter activity interaction Z-score,[4]; [12],0.53 ± 0.53
same,promoter activity interaction Z-score,[4]; [13],-0.0465 ± 0.47
same,promoter activity interaction Z-score,[4]; [14],-0.206 ± 0.084
same,promoter activity interaction Z-score,[4]; [15],0.0253 ± 0.099
same,promoter activity interaction Z-score,[4]; [16],-0.564 ± 0.03
same,promoter activity interaction Z-score,[4]; [17],-0.172 ± 0.36
same,promoter activity interaction Z-score,[4]; [18],-0.633 ± 0.39
same,promoter activity interaction Z-score,[4]; [19],0.15 ± 0.3
same,promoter activity interaction Z-score,[4]; [20],-0.571 ± 0.48
same,promoter activity interaction Z-score,[4]; [21],0.0676 ± 0.18
same,promoter activity interaction Z-score,[4]; [22],-0.509 ± 0.51
same,promoter activity interaction Z-score,[5]; [7],-0.265 ± 0.12
same,promoter activity interaction Z-score,[5]; [8],-0.27 ± 0.0046
same,promoter activity interaction Z-score,[5]; [9],-0.311 ± 0.21
same,promoter activity interaction Z-score,[5]; [10],-0.36 ± 0.21
same,promoter activity interaction Z-score,[5]; [11],-0.21 ± 0.083
same,promoter activity interaction Z-score,[5]; [12],-0.161 ± 0.02
same,promoter activity interaction Z-score,[5]; [13],-0.36 ± 0.053
same,promoter activity interaction Z-score,[5]; [14],-0.318 ± 0.36
same,promoter activity interaction Z-score,[5]; [15],-0.205 ± 0.22
same,promoter activity interaction Z-score,[5]; [16],-0.41 ± 0.026
same,promoter activity interaction Z-score,[5]; [17],-0.292 ± 0.098
same,promoter activity interaction Z-score,[5]; [18],-0.397 ± 0.33
same,promoter activity interaction Z-score,[5]; [19],-0.492 ± 0.0079
same,promoter activity interaction Z-score,[5]; [20],-0.464 ± 0.087
same,promoter activity interaction Z-score,[5]; [21],-0.389 ± 0.024
same,promoter activity interaction Z-score,[5]; [22],-0.476 ± 0.5
same,promoter activity interaction Z-score,[6]; [7],-0.648 ± 0.31
same,promoter activity interaction Z-score,[6]; [8],-0.358 ± 0.66
same,promoter activity interaction Z-score,[6]; [9],0.771 ± 0.35
same,promoter activity interaction Z-score,[6]; [10],-0.943 ± 0.29
same,promoter activity interaction Z-score,[6]; [11],-0.618 ± 1.8
same,promoter activity interaction Z-score,[6]; [12],0.4 ± 0.71
same,promoter activity interaction Z-score,[6]; [13],0.609 ± 0.4
same,promoter activity interaction Z-score,[6]; [14],-0.368 ± 0.54
same,promoter activity interaction Z-score,[6]; [15],-0.0827 ± 0.073
same,promoter activity interaction Z-score,[6]; [16],-0.203 ± 0.14
same,promoter activity interaction Z-score,[6]; [17],-0.414 ± 0.69
same,promoter activity interaction Z-score,[6]; [18],0.14 ± 0.66
same,promoter activity interaction Z-score,[6]; [19],0.133 ± 0.26
same,promoter activity interaction Z-score,[6]; [20],-0.216 ± 0.12
same,promoter activity interaction Z-score,[6]; [21],0.188 ± 0.21
same,promoter activity interaction Z-score,[6]; [22],-0.969 ± 1.2
